From PubChem BioAssay AID652058 (Broad Institute, 2013)
Hit rate of the full screen: of about 1,200 compounds, about 870 (72%) were called active. Roughly 3% stayed inconclusive and do not appear here.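 The calls were made as follows: active = every test run fits a falling curve whose half-maximal concentration is at most twice the top valid dose; inconclusive = runs disagree, or flat 30 to 70% inhibition, or poor fit; inactive = every run inactive: flat, rising or weaker potency.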 So high a share suggests a set chosen from earlier hits. A selection follows. Potency and affinity values are given separately.

assay: ZM109 Env clade C HIV-1 fusion inhibitors, dose response, HeLa effector, CEM target cells, luciferase, cherry-pick (AID 652058); details: HeLa Env/CEM cell fusion, 16-24 h; series mostly up to 35 µM;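 also: 0% = neutral control wells and -100% = maraviroc 300 nM wells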

Activity change, negative = inhibition, inactive:
c1coc(CNc2c3c(nc4ccccc24)CCC3)c1
Cc1ccc(NS(=O)(=O)c2cc(C(=O)N(C)C3CCN(C)CC3)ccc2Cl)cc1Cl
Cc1cc(Cl)c(S(=O)(=O)N2CCCC2)cc1OCC(=O)NC1CCCCC1
C=CCOc1c(Br)cc(CNc2ccc(NC(=O)C(C)C)c(OC)c2)cc1OC
Cc1noc(C)c1NC(=O)N(C)C[C@H]1OCCCC[C@H](C)Oc2ccc(NC(=O)c3ccccc3)cc2C(=O)N([C@H](C)CO)C[C@@H]1C
O=C(c1ccc(Cl)cc1)N1CCCCC(Sc2nnc(-c3ccc4c(c3)OCO4)o2)C1=O (stereo not drawn)
O=C(C[C@H]1C[C@H]2c3cc(NC(=O)Cc4ccncc4)ccc3O[C@H]2[C@@H](CO)O1)NCc1ccncc1
COc1cccc(S(=O)(=O)N[C@H]2CC[C@H](CC(=O)NCc3ccncc3)O[C@@H]2CO)c1
Cn1c(-c2ccc(Cl)cc2)ccc(C#N)c1=O
Cc1onc(-c2ccccc2)c1C(=O)OCCOc1cccc(Cl)c1
Cn1cccc1C(=O)OCC(=O)NCCc1ccc(S(N)(=O)=O)cc1
Cn1c(=O)c2c(nc(NCCc3ccccc3)n2Cc2ccccc2)n(C)c1=O
COc1ccc(S(=O)(=O)N2CCCCC2)cc1NC(=O)CCCOc1ccc(C)cc1
CCOC(=O)CN1CCCc2nc(C)c(C)cc21
COCc1[nH]nc2c1C(c1ccc(F)cc1)N(Cc1ccccc1)C2=O (stereo not drawn)
CC(=O)Nc1ccc(C(=O)OCC(=O)NC(=O)NCc2ccccc2)cc1
CCN(CC)S(=O)(=O)c1ccc(NC(=O)Nc2cccc(C(F)(F)F)c2)cc1
CCN(CC)S(=O)(=O)c1cccc(NC(=O)c2ccc(-n3nc(C)cc3C)cc2)c1
CC(C)(C)c1ccc(-n2ncc3c2CCCC3NC(=O)CN2CCCC2=O)cc1 (stereo not drawn)
C[C@H](CO)N1C[C@H](C)[C@H](CN(C)S(=O)(=O)c2ccccc2)Oc2cc(Br)ccc2S1(=O)=O
CC(C)(C)c1ccc(OCCC(=O)Nc2cccc(S(=O)(=O)N3CCOCC3)c2)cc1
CCc1nc(N2CCCCC2)c2oc3ccccc3c2n1
CCc1nc(N2CCCCC2C)c2oc3ccccc3c2n1 (stereo not drawn)
O=C1c2cccc(OCc3ccc(F)cc3)c2CCN1Cc1ccccc1
NC(=S)c1ccc(OCCCc2ccccc2)cc1 111% [at 8 µM]
Nc1ncn([C@H]2C[C@H](O)[C@@H](CO)O2)c(=O)n1
Nc1nc2c(ncn2[C@@H]2O[C@H](C(=O)NCC(c3ccccc3)c3ccccc3)[C@@H](O)[C@H]2O)c(=O)[nH]1
O=S(=O)(NC1CC1)c1ccc(S(=O)(=O)N2CCCc3ccccc32)cc1
O=C(Cn1ncc2c(=O)oc3ccccc3c21)N1CCC(N2CCCCC2)CC1
O=C(NCCc1ccccc1)c1ccc2c(c1)OCCO2
O=C(CCNC(=O)c1ccc(Br)cc1)NNC(=O)COc1ccccc1F
CC(=O)c1c(C)[nH]c(C(=O)OCCCCN2C(=O)c3ccccc3C2=O)c1C
CC(C)C#Cc1ccc2c(c1)O[C@@H](CN(C)C(=O)C1CCCCC1)[C@H](C)CN([C@H](C)CO)S2(=O)=O
COc1ccc(-c2ccc3c(c2)[C@@H]2[C@@H](CCN2C(=O)NC2CCCC2)[C@H](CO)N3C)cc1
N#CCSc1nnc(-c2sc3ccccc3c2Cl)o1
C[C@@H]1CN([C@H](C)CO)S(=O)(=O)c2ccc(-c3ccccc3)cc2O[C@@H]1CN(C)Cc1ccccc1
CCOc1ccc(NC2c3ccccc3C(=O)N2Cc2ccco2)cc1 (stereo not drawn)
Cc1ccc(S(=O)(=O)N(C)C[C@H]2Oc3ccc(NC(=O)Nc4cccc5ccccc45)cc3C(=O)N([C@H](C)CO)C[C@@H]2C)cc1
C[C@@H]1CN([C@H](C)CO)C(=O)c2cc(NC(=O)Nc3ccccc3)ccc2O[C@@H]1CN(C)S(=O)(=O)c1ccccc1
COc1ccccc1C#Cc1ccc([C@H]2[C@H](C#N)N(C(=O)C3CCCC3)[C@H]2CO)cc1
CCCCS(=O)(=O)N1CCN(C(=O)C(=O)c2cccc(C(F)(F)F)c2)CC1
COc1ccc(C)cc1NC(=O)CCNS(=O)(=O)c1ccc2c(c1)CC(C)N2C(C)=O (stereo not drawn)
COc1ccc(NC(=O)C(=O)NCC2CCCN2S(=O)(=O)c2cccs2)cc1 (stereo not drawn)
O=C(Nc1ccc(C(=O)OC2CCCCC2)cc1)c1ccncc1
Cc1cccc(/C=N\Nc2cn[nH]c(=O)c2Cl)c1
COc1ccc(NC(=O)CN2CCC(C(N)=O)(N3CCCCC3)CC2)cc1
COc1ccc(-c2cn(CC[C@H]3CC[C@H](NS(=O)(=O)c4ccccc4C)[C@H](CO)O3)nn2)cc1
CN(C)Cc1cn(CC[C@@H]2CC[C@H](N)[C@H](CO)O2)nn1
O=C(Nc1cccc(F)c1)N[C@H]1CC[C@@H](CCNS(=O)(=O)c2cccc(Cl)c2)O[C@H]1CO
O=C(Nc1cccc(F)c1)N[C@@H]1CC[C@H](CCNS(=O)(=O)c2cccc(Cl)c2)O[C@@H]1CO
O=C(Cc1ccncc1)N[C@H]1CC[C@@H](CCn2cc(-c3ccccc3F)nn2)O[C@@H]1CO
O=C(CCN1CCCCC1)N[C@@H]1CC[C@@H](CCn2cc(-c3ccccc3)nn2)O[C@@H]1CO
COc1ccc(-c2c(C)nn3c(C(F)(F)F)cc(C)nc23)cc1
CCCNC(=O)C[C@@H]1C[C@H]2c3cc(NC(=O)c4cccnc4)ccc3O[C@H]2[C@H](CO)O1
Cc1cccc(C)c1N(CC(O)Cn1c2ccccc2c2ccccc21)S(C)(=O)=O (stereo not drawn)
CCNC(=O)C[C@@H]1CC[C@@H]2[C@H](COC[C@@H](O)CN2C(=O)c2ccccn2)O1
CS(=O)(=O)N1CCc2cc(-c3csc(NC(=O)Cc4cccs4)n3)ccc21
O=C(Nc1nc(-c2ccc3c(c2)OCO3)cs1)c1ccncc1
